Sampled rows, rich in hits. Any-hit rate of the full collection: about 6.3%.
A340 absorber: compound light absorbance at 340 nm, profiling panel, artefact control, biochemical, MLSMR library, data from PS, PMK, MK assays; compound absorbance at 340 nm, fold over control; fold change at 10 µM; 65,000 tested, under 10 active;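 active = at 10 µM dose, initial 340 nm absorbance at least 2 fold that of control wells; inactive = change under 2 fold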;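 also: initial absorbance extrapolated from kinetic A340 decline of NADH oxidation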
Fluor 339 460: intrinsic fluorescence of library compounds, ex339/em460 – biochemical, MLSMR library, data from DPM-DC assay, artefact control, profiling panel; actives 5.5% (n = 65,000); compound autofluorescence, ex339/em460 nm, NADH buffer; active compounds read high; 1 = no-compound wells, NADH background; fluorescence fold increase at 10 µM;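 active = at 10 µM, mean starting fluorescence two-fold or more over control wells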;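 also: signal is the first read of a kinetic run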
Spn MK inh: S. pneumoniae MK inhibitors, primary screen, biochemical, PK/LDH-coupled NADH absorbance. mevalonate kinase [Streptococcus pneumoniae D39]. purified MK, PK/LDH-coupled NADH absorbance 340 nm. inhibition, % at 10 µM. actives 0.48% (n = 65,000);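 active = ranked among the strongest by inhibition in the single 10 µM screen, a fixed top-ranked set picked for dose follow-up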
NADH enzymes: inhibitors of PK/LDH coupling enzymes, profiling panel, artefact control, biochemical, MLSMR library | coupled PK/LDH NADH assays, four targets | IC50, µM (series often up to 10 µM), for the others: at the top dose inhibition | actives 0.02% (n = 65,000) | AID 774, 2007;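 active = single-dose screening hits from any of four coupled enzyme assays that gave an IC50 when retested across doses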;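 also: the DPM-DC format reads NADH fluorescence rather than 340 nm absorbance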
DPM-DC inhibit: S. pneumoniae DPM-DC inhibitors, primary screen, biochemical, PK/LDH-coupled NADH fluorescence. purified DPM-DC. calls only at 10 µM. actives 0.49% (n = 65,000);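 active = the 320 compounds with the highest percent inhibition in the single-dose primary screen, excluding strongly autofluorescent ones, cut at about 32% in these data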;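 also: kinetic rate of NADH fluorescence loss reporting ADP formed by the decarboxylase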
Spn PMK inh: S. pneumoniae PMK inhibitors, primary screen, biochemical, mevalonate pathway, pilot trial included | phosphomevalonate kinase (Streptococcus pneumoniae D39) | purified PMK, PK/LDH-coupled NADH absorbance 340 nm | inhibition, % at 10 µM | actives 0.49% (n = 65,000) | AID 539, 2006;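 active = top-ranked compounds by inhibition in the single 10 µM screen, taking a fixed number of the strongest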;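 also: 0% = full reaction with DMSO carrier and 100% = background rate without enzyme reaction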
* = called active by the depositor; i = inactive; nt = no result shown; + = active, no number; [ ] = dose if it differs, or a comment.

SMILES	A340 absorber	Fluor 339 460	Spn MK inh	NADH enzymes	DPM-DC inhibit	Spn PMK inh
N#Cc1cc2cc3c(cc2nc1N1CCCCC1)OCCO3	1.1	3*	5	11%	i	12
CCOC(=O)N1CCC(NC(=O)c2cc3cc4cc(OC)ccc4nc3o2)CC1	1.1	5.1*	0	5%	nt	9
O=C(COC(=O)c1ccccc1NC(=O)c1ccco1)NCCC1=CCCCC1	1.1	2*	9	12%	nt	14
CCOc1cc2[nH]c(=O)n(CCCN3CCCC3=O)c(=O)c2cc1OCC	1	2.3*	3	8%	i	10
Cc1c(C)c2ccc(OCC(=O)N(C)C)c(C)c2oc1=O	1.2	3.7*	15	13%	nt	11
Cc1cccn2c(=O)c3cc(C(=O)N4CCN(c5ccccc5)CC4)n(C)c3nc12	1.1	5*	0	1%	nt	2
COc1cc(OC)cc(-c2cc3nc4c(c(N5CCN(c6ncccn6)CC5)n3n2)CCCC4)c1	1	3.8*	8	6%	i	11
COc1cccc(OCCCCN2CCCCC2)c1	1	1.1	55*	19%	i	0
CC(=O)N1c2ccccc2C(=O)C1N1CCCCC1 (stereo not given)	1.1	1.5	13	6%	i	0
O=C(NC1CC1)c1ccc2c(c1)ncn2C1CCCC1	0.99	0.97	2	17%	i	28*
COc1ccc(CN2CCN(c3cccc(C)c3C)CC2)cc1OC	1.1	1.1	51*	21%	i	12
COc1ccc(N2CCN(c3cc(C)c4ccc(O)cc4n3)CC2)cc1	1.1	2.1*	0	3%	nt	5
COc1ccc(-n2nc3ccc(NS(C)(=O)=O)cc3n2)cc1Cl	1.2	3.8*	8	5%	nt	1
CCc1nnc(NC(=O)CSc2nnc(Cc3ccccc3)n2Cc2ccccc2)s1	0.95	1.1	2	7%	i	20
COc1cc2c(cc1OC)CN(Cc1ccc(OC)c(C)c1OC)CC2	1.1	1.1	46*	15%	i	0
Cn1nc(-c2ccc(Cl)cc2)c2cc(C(=O)NCCCN3CCCC3)sc21	1.1	2.1*	6	6%	nt	6
CCCc1cc(=O)oc2cc(OCC(=O)N(C)C)c(Cl)cc12	1.1	1.4	6	4%	i	3
COC(=O)c1ccc(-c2ccc(CNCC(O)c3ccccc3)o2)cc1 (stereo not given)	1	2.9*	6	6%	nt	9
COc1cc(CN(C)CCc2ccccn2)cc(OC)c1OC	1.1	1.1	52*	22%	i	15
Nc1c(C(=O)Nc2ccccc2)sc2nc(-c3ccco3)ccc12	1.1	3.7*	7	7%	nt	6
O=c1cccccc1NCc1ccccc1	1.1	1.1	5	13%	+	1
CCOC(=O)Cn1c(=O)oc2cc(S(=O)(=O)Nc3ccc(N(CC)CC)cc3C)ccc21	1	1.1	6	7%	i	12
N#Cc1nc(-c2ccccc2F)oc1NCCN1CCOCC1	1.1	2.1*	5	13%	nt	20
CC(NC(=O)c1ccco1)C(c1cccs1)N1CCOCC1 (stereo not given)	1	1.1	8	3%	i	0
COC(=O)C1=C(C)N(C)C(C)=C(C(=O)OC)C1c1ccc(C(=O)OC)cc1	1.1	1.1	11	4%	i	0
SMILES	A340 absorber	Fluor 339 460	Spn MK inh	NADH enzymes	DPM-DC inhibit	Spn PMK inh
COC(=O)c1cc(OC)c(OC)cc1NC(=O)c1ccccc1	1.1	2.2*	1	2%	nt	3
c1ccc(-c2oc3ncnc(NCCCn4ccnc4)c3c2-c2ccccc2)cc1	1.1	3.7*	0	8%	nt	16
O=C(CSc1nnc(-c2ccccc2)o1)Nc1ccccc1F	1	1.1	5	3%	i	4
O=C(NC1CCCCCCC1)c1c(O)c2ccccc2[nH]c1=O	1.1	1.1	6	6%	i	10
O=C1NC(c2ccccc2Cl)Nc2ccccc21 (stereo not given)	1	5*	1	5%	nt	9
O=C(OCc1c(Cl)cccc1Cl)c1cccnc1	1.1	1.1	7	3%	i	1
CCOC(=O)c1ccc(CNC(=O)c2cc3cccc(OC)c3oc2=O)o1	1	1.5	2	4%	i	10
CCc1nnc(NC(=O)CSc2nnc(Cc3cccn3C)n2C)s1	1	1	9	13%	i	28*
CCCCN(Cc1cc2cc(OC)ccc2[nH]c1=O)C(=O)c1ccccn1	1	2.5*	10	3%	nt	9
COCCCNC(=O)c1c(N)n(-c2cccc(S(N)(=O)=O)c2)c2nc3ccccc3nc12	1	3*	10	3%	nt	6
Cc1nn2c(N3CCN(C(=O)c4ccco4)CC3)cc(C(C)(C)C)nc2c1-c1ccccc1	1.1	2.6*	0	0%	i	0
CN(C)c1ccc(C2C=C(c3ccc(Cl)cc3OC(F)F)Nc3ncnn32)cc1 (stereo not given)	1	1.6	8	10%	i	8
CC1CCCCC1NC(=O)CN1CCC(O)(c2ccc(F)cc2)CC1 (stereo not given)	1	1.1	6	2%	i	0
CNC(=O)Cn1ncc2c(C)n(Cc3ccc(C)cc3)c(C)c2c1=O	1	1.1	0	11%	i	34*
CC(C)Oc1ccc(N2CC(C(=O)Nc3ccc4c(c3)OCO4)CC2=O)cc1 (stereo not given)	1	1	1	0%	i	0
CCCOc1ccc(-c2nnc(-c3ccncc3)o2)cc1	1	2.4*	2	7%	i	3
c1nc(NC2CCCC2)c2[nH]cnc2n1	1	1.3	5	4%	i	0
CC1(C)CC(=O)C2=C(C1)N(CCN1CCOCC1)C1=C(C(=O)CC(C)(C)C1)C2c1cccc(Cl)c1	0.99	4.3*	nt	0%	nt	0
O=C(Nc1ccc2nc(-c3ccco3)c(-c3ccco3)nc2c1)N1CCCCCC1	1.1	2.7*	16	19%	+	9
CC1(C)Cc2c(sc3nn[nH]c(=O)c23)CO1	1.1	1.1	11	7%	i	10
O=C(CN1C(=O)NC2(CCc3ccccc32)C1=O)Nc1cc(C(F)(F)F)ccc1N1CCOCC1 (stereo not given)	1	1	2	6%	i	12
CNC(=O)c1cc2c(=O)n3cc(C)ccc3nc2n(C(C)C)c1=N	1	5*	7	7%	nt	7
CCOc1ccc(CN2CCN(c3cc(C)nc4c5c(C)cc(C)nc5nn34)CC2)cc1	1	3.1*	6	2%	nt	4
Cc1nnc(SCc2ccccc2)n1N	0.96	1	4	4%	i	26*
COc1cc2nc(N3CCN(C(=O)C4CCCO4)CC3)nc(N)c2cc1OC (stereo not given)	1.1	3.9*	3	6%	nt	9
CCn1c(=O)cc(OCC(=O)Nc2ccc(Cl)cn2)c2ccccc21	1	1.1	1	6%	i	14

Screens from PubChem BioAssay.
